Measurements as given in the supplement of paper PMC10849652.
Targets with a hit are over-represented here; the source holds about 7,900 in all. About 0.6% of all pairs of compound and target were hits.

How the values were obtained:
Assay in all cases: log2 fold change, soluble protein after heating vs DMSO (PISA); higher = thermal stabilisation; K562 cells, 10 uM, 30 min; active = over 0.2 and 3.5 SD of the protein, either way, in both replicates (recomputed)
[1] = compound: COC1=CC=C(C=C1)CN2C=CC3=C2C=C(C=C3)C(=O)NO
In short: (§1)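 Thermal stability values are relative to control samples and come from duplicates. They are expressed as log2 fold changes. For measurement, K562 cells (2×10^6 cells/mL) received 10 μM compound for 30 min, and aliquots were heated for 3 min over 48°C-58°C, pooled, and extracted at 4°C in PBS with 0.5% NP-40. Soluble protein, the supernatant after 21,000xg for 90 min, was quantified by TMTpro 16plex LC-MS/MS with equalised channel sums.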

filanesib = compound: CON(C)C(=O)N1N=C(c2cc(F)ccc2F)S[C@@]1(CCCN)c1ccccc1 [filanesib]
In short: as §1

zotarolimus = compound: CO[C@H]1C[C@@H]2CC[C@@H](C)[C@@](O)(O2)C(=O)C(=O)N2CCCC[C@H]2C(=O)O[C@H]([C@H](C)C[C@@H]2CC[C@H](n3cnnn3)[C@H](OC)C2)CC(=O)[C@H](C)/C=C(\C)[C@@H](O)[C@@H](OC)C(=O)[C@H](C)C[C@H](C)/C=C/C=C/C=C/1C [zotarolimus]
In short: as §1

idasanutlin = compound: COc1cc(C(=O)O)ccc1NC(=O)[C@@H]1N[C@@H](CC(C)(C)C)[C@](C#N)(c2ccc(Cl)cc2F)[C@H]1c1cccc(Cl)c1F [idasanutlin]
In short: as §1

alisertib = compound: COc1cc(Nc2ncc3c(n2)-c2ccc(Cl)cc2C(c2c(F)cccc2OC)=NC3)ccc1C(=O)O [alisertib]
In short: as §1

[2] = compound: COc1cc2nc(-c3cc(F)ccc3O)nc(N[C@@H]3CNC[C@H]3C(C)(C)O)c2cc1OC
In short: as §1

gefitinib = compound: COc1cc2ncnc(Nc3ccc(F)c(Cl)c3)c2cc1OCCCN1CCOCC1 [gefitinib]
In short: as §1

[3] = compound: COc1cccc2cc(-c3nc([C@H]4CC[C@H](C(=O)O)CC4)n4ncnc(N)c34)[nH]c12
In short: as §1

lapatinib = compound: CS(=O)(=O)CCNCc1ccc(-c2ccc3ncnc(Nc4ccc(OCc5cccc(F)c5)c(Cl)c4)c3c2)o1 [lapatinib]
In short: as §1

pictilisib = compound: CS(=O)(=O)N1CCN(Cc2cc3nc(-c4cccc5[nH]ncc45)nc(N4CCOCC4)c3s2)CC1 [pictilisib]
In short: as §1

Measured: log2 fold change

KPNA6 (UniProt O60684)
inactive: [1] 0.193 | filanesib 0.115 | zotarolimus 0.169 | idasanutlin -0.031 | alisertib -0.01 | [2] 0.056 | gefitinib 0.048 | [3] -0.066 | lapatinib -0.018 | pictilisib -0.017

KPNB1 (UniProt Q14974)
inactive: [1] 0.033 | filanesib -0.024 | zotarolimus 0.052 | idasanutlin -0.048 | alisertib -0.07 | [2] -0.065 | gefitinib -0.063 | [3] -0.076 | lapatinib -0.001 | pictilisib -0.032

MAP4 (UniProt E7EVA0)
inactive: [1] -0.027 | filanesib 0.216 | zotarolimus -0.1 | idasanutlin 0.023 | alisertib -0.094 | [2] -0.134 | gefitinib 0.109 | [3] -0.024 | lapatinib 0.186 | pictilisib 0.019

IRF3 (UniProt Q14653)
inactive: [1] -0.075 | filanesib -0.141 | zotarolimus 0.021 | idasanutlin -0.073 | alisertib -0.085 | [2] -0.08 | gefitinib 0.011 | [3] 0.023 | lapatinib -0.003 | pictilisib 0.053

MARK3 (UniProt P27448)
inactive: [1] 0.008 | filanesib 0.054 | zotarolimus 0.062 | idasanutlin 0.091 | alisertib 0.05 | [2] -0.219 | gefitinib -0.002 | [3] -0.063 | lapatinib 0.022 | pictilisib -0.033

MAGI1 (UniProt Q96QZ7)
Chain of UniProt Q96QZ7 (Q96QZ7 whole entry, looked up): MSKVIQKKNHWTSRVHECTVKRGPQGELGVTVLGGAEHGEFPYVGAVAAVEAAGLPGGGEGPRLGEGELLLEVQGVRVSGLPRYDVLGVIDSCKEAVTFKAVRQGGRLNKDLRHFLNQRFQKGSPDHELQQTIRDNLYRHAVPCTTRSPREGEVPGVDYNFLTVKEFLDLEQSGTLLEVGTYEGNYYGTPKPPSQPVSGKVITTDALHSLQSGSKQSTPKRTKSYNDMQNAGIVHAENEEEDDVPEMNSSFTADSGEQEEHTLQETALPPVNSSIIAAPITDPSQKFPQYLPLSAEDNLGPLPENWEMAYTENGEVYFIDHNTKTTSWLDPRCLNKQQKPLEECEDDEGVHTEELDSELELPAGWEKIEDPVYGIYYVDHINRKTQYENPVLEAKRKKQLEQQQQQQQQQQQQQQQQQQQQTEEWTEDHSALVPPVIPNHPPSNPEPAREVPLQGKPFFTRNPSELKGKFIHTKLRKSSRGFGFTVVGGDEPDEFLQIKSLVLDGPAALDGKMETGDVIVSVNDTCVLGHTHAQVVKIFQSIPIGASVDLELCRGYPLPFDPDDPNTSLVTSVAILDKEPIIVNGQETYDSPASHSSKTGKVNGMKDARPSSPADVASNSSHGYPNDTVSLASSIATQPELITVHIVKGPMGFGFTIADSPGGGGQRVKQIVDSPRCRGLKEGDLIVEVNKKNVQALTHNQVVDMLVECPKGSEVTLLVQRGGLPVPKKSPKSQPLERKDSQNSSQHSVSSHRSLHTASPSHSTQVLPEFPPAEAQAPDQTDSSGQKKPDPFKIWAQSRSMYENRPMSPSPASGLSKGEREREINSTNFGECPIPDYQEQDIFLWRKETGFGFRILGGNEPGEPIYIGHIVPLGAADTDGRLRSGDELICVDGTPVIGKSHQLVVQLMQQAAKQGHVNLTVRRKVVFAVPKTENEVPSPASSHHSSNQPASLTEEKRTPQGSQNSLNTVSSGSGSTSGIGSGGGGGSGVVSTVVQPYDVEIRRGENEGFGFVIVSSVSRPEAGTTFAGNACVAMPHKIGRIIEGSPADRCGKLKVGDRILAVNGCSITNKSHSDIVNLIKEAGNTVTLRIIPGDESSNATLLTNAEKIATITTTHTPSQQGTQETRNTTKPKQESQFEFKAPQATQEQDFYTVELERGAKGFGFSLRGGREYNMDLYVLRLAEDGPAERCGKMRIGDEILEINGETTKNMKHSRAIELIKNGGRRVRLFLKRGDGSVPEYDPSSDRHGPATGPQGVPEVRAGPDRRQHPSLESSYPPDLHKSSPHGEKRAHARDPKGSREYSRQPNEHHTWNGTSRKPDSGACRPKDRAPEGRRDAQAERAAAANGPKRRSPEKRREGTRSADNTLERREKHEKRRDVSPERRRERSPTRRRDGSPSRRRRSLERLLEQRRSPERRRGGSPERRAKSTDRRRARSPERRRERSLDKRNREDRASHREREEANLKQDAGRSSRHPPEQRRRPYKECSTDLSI
inactive: [1] -0.031 | filanesib 0.053 | zotarolimus -0.044 | idasanutlin 0.084 | alisertib -0.01 | [2] 0.005 | gefitinib 0.042 | [3] -0.012 | lapatinib 0.01 | pictilisib 0.053

MAPK12 (UniProt P53778)
inactive: [1] 0.066 | filanesib -0.062 | zotarolimus 0.026 | idasanutlin -0.072 | alisertib -0.115 | [2] 0.084 | gefitinib -0.269 | [3] 0.093 | lapatinib -0.056 | pictilisib 0.062

ILF3 isoform 7 (UniProt Q12906)
inactive: [1] 0.022 | filanesib 0.213 | zotarolimus -0.047 | idasanutlin 0.095 | alisertib -0.061 | [2] 0.174 | gefitinib -0.022 | [3] -0.06 | lapatinib 0 | pictilisib 0.018

LMNA (UniProt P02545)
inactive: [1] -0.093 | filanesib 0.088 | zotarolimus 0.018 | idasanutlin 0.093 | alisertib 0.096 | [2] -0.112 | gefitinib -0.014 | [3] 0 | lapatinib 0.028 | pictilisib 0.008

LIMD1 (UniProt Q9UGP4)
inactive: [1] 0.027 | filanesib -0.007 | zotarolimus 0.028 | idasanutlin 0.028 | alisertib -0.059 | [2] 0 | gefitinib -0.078 | [3] -0.01 | lapatinib 0.06 | pictilisib -0.043

IPO13 (UniProt O94829)
inactive: [1] -0.017 | filanesib -0.144 | zotarolimus -0.039 | idasanutlin -0.038 | alisertib 0.021 | [2] -0.024 | gefitinib -0.047 | [3] 0.008 | lapatinib 0.038 | pictilisib 0.109

MIEN1 (UniProt Q9BRT3)
Chain of UniProt Q9BRT3 (Q9BRT3 whole entry, looked up): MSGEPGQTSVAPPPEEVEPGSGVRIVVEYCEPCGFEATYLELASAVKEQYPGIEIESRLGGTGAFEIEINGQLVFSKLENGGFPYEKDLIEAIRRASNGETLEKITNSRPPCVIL
inactive: [1] -0.084 | filanesib 0.085 | zotarolimus 0.015 | idasanutlin -0.009 | alisertib 0.034 | [2] 0.061 | gefitinib 0.027 | [3] 0.001 | lapatinib -0.016 | pictilisib 0.001

JMJD6 isoform 3 (UniProt Q6NYC1)
inactive: [1] -0.061 | filanesib -0.039 | zotarolimus 0.03 | idasanutlin 0.019 | alisertib 0.013 | [2] -0.088 | gefitinib 0.059 | [3] -0.021 | lapatinib -0.016 | pictilisib 0.039

LSR (UniProt Q86X29)
inactive: [1] 0.107 | filanesib 0.116 | zotarolimus -0.011 | idasanutlin -0.022 | alisertib -0.122 | [2] 0.027 | gefitinib 0.021 | [3] 0.033 | lapatinib -0.056 | pictilisib 0.121

LTN1 isoform 3 (UniProt O94822)
inactive: [1] 0 | filanesib -0.009 | zotarolimus 0.039 | idasanutlin -0.136 | alisertib 0.01 | [2] 0.04 | gefitinib -0.04 | [3] -0.108 | lapatinib -0.029 | pictilisib -0.157

KCTD2 (UniProt Q14681)
inactive: [1] 0.068 | filanesib 0.154 | zotarolimus -0.148 | idasanutlin 0.116 | alisertib -0.012 | [2] 0.402 | gefitinib 0.025 | [3] 0.154 | lapatinib -0.413 | pictilisib 0.426

LUC7L2 (UniProt Q9Y383)
inactive: [1] 0.05 | filanesib 0.121 | zotarolimus 0.113 | idasanutlin 0.093 | alisertib -0.032 | [2] -0.048 | gefitinib -0.052 | [3] 0.008 | lapatinib 0.04 | pictilisib 0.095

LARP7 isoform 3 (UniProt Q4G0J3)
inactive: filanesib 0.071 | zotarolimus 0.082 | idasanutlin -0.019 | alisertib -0.007 | [2] -0.165 | gefitinib 0.001 | [3] 0.042 | lapatinib 0.082 | pictilisib -0.041
active: [1] -0.258

MAP3K7 (UniProt O43318)
Chain of UniProt O43318 (O43318 whole entry, looked up): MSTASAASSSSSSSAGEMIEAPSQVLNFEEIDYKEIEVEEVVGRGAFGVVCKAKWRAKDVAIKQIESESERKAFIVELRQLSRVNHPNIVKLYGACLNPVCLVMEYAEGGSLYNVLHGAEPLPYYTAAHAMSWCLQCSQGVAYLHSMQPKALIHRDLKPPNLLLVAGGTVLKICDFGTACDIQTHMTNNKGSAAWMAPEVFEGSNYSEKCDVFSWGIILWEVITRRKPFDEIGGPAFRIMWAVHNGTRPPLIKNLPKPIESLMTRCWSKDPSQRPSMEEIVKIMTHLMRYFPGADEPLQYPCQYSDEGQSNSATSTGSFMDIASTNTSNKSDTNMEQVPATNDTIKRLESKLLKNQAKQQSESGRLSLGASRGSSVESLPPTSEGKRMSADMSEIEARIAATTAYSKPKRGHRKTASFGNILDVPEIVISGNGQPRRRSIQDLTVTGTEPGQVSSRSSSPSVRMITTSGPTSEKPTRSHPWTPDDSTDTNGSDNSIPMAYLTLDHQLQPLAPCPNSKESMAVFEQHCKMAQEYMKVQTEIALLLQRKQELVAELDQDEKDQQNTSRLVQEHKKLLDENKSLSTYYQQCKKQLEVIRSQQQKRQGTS
inactive: [1] 0.105 | filanesib 0.026 | zotarolimus -0.074 | idasanutlin -0.03 | alisertib 0.084 | [2] 0.065 | gefitinib 0.016 | [3] -0.054 | lapatinib -0.058 | pictilisib 0.088

LNPEP (UniProt Q9UIQ6)
inactive: [1] 0.001 | filanesib -0.014 | zotarolimus -0.03 | idasanutlin -0.014 | alisertib -0.01 | [2] 0.016 | gefitinib 0.01 | [3] 0.058 | lapatinib 0.003 | pictilisib 0.04

MAP2K3 isoform 3 (UniProt P46734)
inactive: [1] 0.076 | filanesib 0.01 | zotarolimus -0.018 | idasanutlin -0.019 | alisertib 0.152 | [2] 0.166 | gefitinib -0.086 | [3] -0.022 | lapatinib -0.079 | pictilisib 0.07

LAMP2 (UniProt P13473)
inactive: [1] -0.125 | filanesib -0.058 | zotarolimus -0.022 | idasanutlin -0.005 | alisertib -0.006 | [2] -0.012 | gefitinib 0.005 | [3] 0.084 | lapatinib -0.079 | pictilisib 0.046

KDM3B (UniProt Q7LBC6)
Chain of UniProt Q7LBC6 (Q7LBC6 whole entry, looked up): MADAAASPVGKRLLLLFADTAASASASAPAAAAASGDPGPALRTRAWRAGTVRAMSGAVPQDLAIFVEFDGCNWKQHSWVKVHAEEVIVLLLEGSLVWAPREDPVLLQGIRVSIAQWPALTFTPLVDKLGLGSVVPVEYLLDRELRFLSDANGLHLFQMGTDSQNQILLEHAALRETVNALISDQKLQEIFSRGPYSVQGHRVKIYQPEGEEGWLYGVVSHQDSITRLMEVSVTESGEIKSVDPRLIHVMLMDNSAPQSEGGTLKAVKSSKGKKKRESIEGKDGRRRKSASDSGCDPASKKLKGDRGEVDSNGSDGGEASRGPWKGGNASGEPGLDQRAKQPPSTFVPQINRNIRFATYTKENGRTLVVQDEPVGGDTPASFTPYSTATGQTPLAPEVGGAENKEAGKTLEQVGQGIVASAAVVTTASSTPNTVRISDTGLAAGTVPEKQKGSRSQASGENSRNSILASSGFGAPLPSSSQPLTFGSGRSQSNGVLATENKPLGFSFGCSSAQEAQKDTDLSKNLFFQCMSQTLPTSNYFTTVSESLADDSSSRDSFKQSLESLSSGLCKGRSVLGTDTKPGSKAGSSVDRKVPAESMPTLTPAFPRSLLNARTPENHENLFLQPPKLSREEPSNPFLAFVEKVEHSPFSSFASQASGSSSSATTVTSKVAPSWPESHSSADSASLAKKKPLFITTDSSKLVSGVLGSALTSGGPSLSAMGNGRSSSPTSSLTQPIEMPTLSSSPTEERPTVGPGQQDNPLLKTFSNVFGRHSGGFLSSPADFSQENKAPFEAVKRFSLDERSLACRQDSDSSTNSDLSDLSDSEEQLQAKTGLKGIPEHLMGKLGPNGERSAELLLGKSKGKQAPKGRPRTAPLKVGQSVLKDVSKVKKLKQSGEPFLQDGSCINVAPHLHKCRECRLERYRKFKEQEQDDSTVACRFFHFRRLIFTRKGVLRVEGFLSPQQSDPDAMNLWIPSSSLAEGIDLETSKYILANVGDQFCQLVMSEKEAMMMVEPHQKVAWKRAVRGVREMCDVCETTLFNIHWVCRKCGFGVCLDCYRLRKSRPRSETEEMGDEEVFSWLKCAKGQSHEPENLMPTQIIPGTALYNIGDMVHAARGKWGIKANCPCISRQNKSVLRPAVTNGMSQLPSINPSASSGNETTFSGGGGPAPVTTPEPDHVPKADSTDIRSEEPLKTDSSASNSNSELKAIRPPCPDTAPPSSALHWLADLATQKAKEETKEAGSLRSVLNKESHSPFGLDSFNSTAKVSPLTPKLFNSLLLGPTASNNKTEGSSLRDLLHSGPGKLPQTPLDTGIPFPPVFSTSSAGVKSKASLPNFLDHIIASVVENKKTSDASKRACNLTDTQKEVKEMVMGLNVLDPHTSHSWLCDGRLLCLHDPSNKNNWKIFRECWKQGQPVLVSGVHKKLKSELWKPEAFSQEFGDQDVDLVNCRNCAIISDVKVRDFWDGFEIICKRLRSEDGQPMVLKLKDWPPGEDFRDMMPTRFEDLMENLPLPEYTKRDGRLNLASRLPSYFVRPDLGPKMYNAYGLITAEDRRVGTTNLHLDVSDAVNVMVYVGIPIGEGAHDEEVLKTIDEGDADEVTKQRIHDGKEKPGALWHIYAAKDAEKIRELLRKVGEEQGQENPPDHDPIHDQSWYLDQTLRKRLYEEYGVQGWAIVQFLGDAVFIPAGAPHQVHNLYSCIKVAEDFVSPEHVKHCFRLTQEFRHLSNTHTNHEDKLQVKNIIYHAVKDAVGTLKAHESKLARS
inactive: [1] 0.01 | filanesib 0.001 | zotarolimus 0.033 | idasanutlin -0.026 | alisertib 0.021 | [2] 0.065 | gefitinib 0.008 | [3] -0.029 | lapatinib -0.014 | pictilisib 0.012

LSS (UniProt P48449)
Chain of UniProt P48449 (P48449 whole entry, looked up): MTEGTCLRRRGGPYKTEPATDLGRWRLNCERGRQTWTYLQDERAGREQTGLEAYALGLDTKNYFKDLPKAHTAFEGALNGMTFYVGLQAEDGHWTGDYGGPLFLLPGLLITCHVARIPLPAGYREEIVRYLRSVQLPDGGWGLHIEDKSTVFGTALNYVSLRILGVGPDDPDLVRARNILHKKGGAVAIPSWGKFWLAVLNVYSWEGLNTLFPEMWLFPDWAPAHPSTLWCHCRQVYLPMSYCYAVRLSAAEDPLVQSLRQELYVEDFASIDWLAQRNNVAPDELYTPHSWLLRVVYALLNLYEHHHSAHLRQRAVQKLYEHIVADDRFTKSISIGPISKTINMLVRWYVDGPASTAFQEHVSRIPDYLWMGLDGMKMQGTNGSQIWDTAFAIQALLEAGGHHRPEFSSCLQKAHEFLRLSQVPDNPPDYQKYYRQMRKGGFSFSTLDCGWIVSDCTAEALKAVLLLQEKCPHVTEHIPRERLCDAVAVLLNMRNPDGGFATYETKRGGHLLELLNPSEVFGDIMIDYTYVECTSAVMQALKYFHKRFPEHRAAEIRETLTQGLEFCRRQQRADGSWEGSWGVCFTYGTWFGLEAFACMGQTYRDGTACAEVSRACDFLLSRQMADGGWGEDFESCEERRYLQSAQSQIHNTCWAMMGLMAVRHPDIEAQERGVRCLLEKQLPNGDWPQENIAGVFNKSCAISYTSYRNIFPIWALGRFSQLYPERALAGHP
inactive: [1] 0.205 | filanesib 0.026 | zotarolimus -0.027 | idasanutlin -0.116 | alisertib 0.121 | [2] 0.16 | gefitinib 0.126 | [3] -0.014 | lapatinib 0.02 | pictilisib 0.07

KPNA1 (UniProt P52294)
inactive: [1] -0.115 | filanesib 0.072 | zotarolimus 0.065 | idasanutlin 0.019 | alisertib 0.078 | [2] 0.083 | gefitinib 0.011 | [3] -0.042 | lapatinib 0.01 | pictilisib 0.094

MED25 isoform 3 (UniProt Q71SY5)
inactive: [1] -0.015 | filanesib -0.018 | zotarolimus 0.136 | idasanutlin 0.004 | alisertib 0.048 | [2] -0.01 | gefitinib 0.093 | [3] -0.285 | lapatinib -0.03 | pictilisib 0.103

MAPK14 isoform 2 (UniProt Q16539)
Chain of UniProt Q16539 (Q16539 whole entry, looked up): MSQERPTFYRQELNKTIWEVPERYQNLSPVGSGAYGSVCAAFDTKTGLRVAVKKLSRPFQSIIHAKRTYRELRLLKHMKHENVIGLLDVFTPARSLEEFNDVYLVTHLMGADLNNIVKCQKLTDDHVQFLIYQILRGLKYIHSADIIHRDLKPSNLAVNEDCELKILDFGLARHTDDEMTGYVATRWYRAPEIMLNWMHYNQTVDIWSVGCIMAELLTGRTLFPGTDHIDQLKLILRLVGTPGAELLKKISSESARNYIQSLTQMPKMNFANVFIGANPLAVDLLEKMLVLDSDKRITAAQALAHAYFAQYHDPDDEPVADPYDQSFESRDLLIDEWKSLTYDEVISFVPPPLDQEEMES
inactive: [1] 0 | filanesib 0.016 | zotarolimus -0.033 | idasanutlin -0.018 | alisertib -0.058 | [2] -0.005 | gefitinib 0.811 | [3] 0.319 | lapatinib -0.034 | pictilisib -0.114

ILF2 (UniProt Q12905)
inactive: [1] 0.086 | filanesib 0.101 | zotarolimus -0.024 | idasanutlin 0.084 | alisertib -0.146 | [2] 0.068 | gefitinib -0.045 | [3] -0.08 | lapatinib 0.101 | pictilisib -0.035

MFGE8 (UniProt Q08431)
inactive: [1] -0.129 | filanesib 0.129 | zotarolimus -0.03 | idasanutlin 0.05 | alisertib -0.147 | [2] 0.019 | gefitinib 0.069 | [3] -0.124 | lapatinib 0.079 | pictilisib 0.122

LRPPRC (UniProt P42704)
inactive: [1] 0.303 | filanesib -0.788 | zotarolimus -0.02 | idasanutlin 0 | alisertib 0.207 | [2] -0.638 | gefitinib -0.189 | [3] 0.119 | lapatinib -0.091 | pictilisib -0.119
